Laboratory results reported in PubChem BioAssay AID602350 (Broad Institute, 2012).
Potency and affinity values are given separately. Activity calls are given as the source filed them.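 Rule for the calls: active = absorbance falls by 30% or more versus neutral controls, with a potency fitted within twice the top valid dose; inconclusive = no clear call, values can overlap the other calls; inactive = change opposite to expected direction, plus the rest.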

What follows are compounds tested against Protein disulfide-isomerase (Homo sapiens) (UniProt P07237) (assay: inhibition of PDI-driven insulin aggregation – biochemical, turbidity, absorbance, cherry-picked samples, dose response (AID 602350;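 note: 0% = neutral controls and -100% = rutin hydrate positive control wells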)). Conditions: recombinant PDI insulin aggregation, absorbance 650 nm, 90 min; series mostly up to 19.5 µM.
Chain of Protein disulfide-isomerase (Homo sapiens) (P07237 whole entry, looked up): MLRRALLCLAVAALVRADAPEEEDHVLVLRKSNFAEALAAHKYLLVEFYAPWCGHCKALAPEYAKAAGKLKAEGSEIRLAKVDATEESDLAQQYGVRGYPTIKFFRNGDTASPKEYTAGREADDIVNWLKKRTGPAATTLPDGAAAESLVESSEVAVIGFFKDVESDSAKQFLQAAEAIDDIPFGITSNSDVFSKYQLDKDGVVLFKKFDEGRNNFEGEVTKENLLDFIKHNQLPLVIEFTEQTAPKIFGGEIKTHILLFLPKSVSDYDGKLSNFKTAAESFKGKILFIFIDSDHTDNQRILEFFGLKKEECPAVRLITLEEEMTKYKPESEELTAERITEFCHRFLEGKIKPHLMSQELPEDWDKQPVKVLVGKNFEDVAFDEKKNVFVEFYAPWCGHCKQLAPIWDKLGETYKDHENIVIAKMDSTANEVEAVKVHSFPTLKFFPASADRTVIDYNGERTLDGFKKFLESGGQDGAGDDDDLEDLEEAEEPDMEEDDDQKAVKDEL

outcome, inactive:
C[C@@H](C(=O)NCc1ccccc1)N1C(=O)C2CC=CCC2C1=O (stereo not given in full), CCc1ccc2[nH]c(=O)c(CN(Cc3ccccc3OC)Cc3nnnn3Cc3ccco3)cc2c1, CCCCNC(=O)CCn1c(=O)c2ccccc2n(CC(=O)Nc2ccccc2OCC)c1=O, CN(C)C(=O)CSc1nnc([C@H](Cc2ccccc2)NC(=O)OC(C)(C)C)o1, COc1ccc(Oc2ccc(/C=C/C(=O)c3ccc(O)cc3)cc2[N+](=O)[O-])cc1, CCS(=O)(=O)c1ccc2oc(SCC(=O)NC(C)C3CC4CCC3C4)nc2c1 (stereo not given), CC(C)c1ccc(Nc2nc(CC(=O)O)cs2)cc1, CN1CCN(C(=O)CSc2nnc(COc3ccc(Cl)cc3)o2)CC1, Cc1cccc(C(=O)OCC(=O)N2CCCCCC2)c1O, CCCCNC(=O)Nc1ccon1, CC(=O)c1ccc(NC(=O)c2cc(Cl)nc3ccccc23)cc1, CC(=O)NC1(c2nnnn2CCOC(=O)Nc2ccc(Cl)cc2)CCCCC1, CCCCn1c(N)c(N(CC(C)C)C(=O)c2cc(-c3ccncc3)nc3ccccc23)c(=O)[nH]c1=O, COc1cc2c(cc1OC)C1C(C(=O)Nc3ccccc3N3CCN(C)CC3)c3ccccc3C(=O)N1CC2 (stereo not given), Cc1nnc(SCc2cc(=O)oc3cc(O)ccc23)n1Cc1ccccc1, S=C(NCCN1CCOCC1)Nc1ccc(Br)cc1, O=C1CCC(=O)N1CCc1c[nH]c2ccccc12, Cc1c(-n2cc(C(=O)c3cc(Br)ccc3O)cc(C#N)c2=O)c(=O)n(-c2ccccc2)n1C, COc1ccccc1NS(=O)(=O)c1cccc(C(=O)NCC2(N3CCCCC3)CCCCC2)c1, CCOC(=O)Oc1c(OC)cc(C(=O)O[C@@H]2C[C@@H]3CN4CCc5c([nH]c6cc(OC)ccc56)[C@H]4C[C@@H]3[C@H](C(=O)OC)[C@H]2OC)cc1OC, COc1cccc(/C=N/NC(=O)CNC(=O)C(c2ccccc2)c2ccccc2)c1O, CCOc1ncccc1C(=O)OCC(=O)Nc1ccc(C(C)C)cc1, CCCn1nnnc1NC(=O)c1cccs1, COc1cc(CCC(=O)OCC(=O)Nc2cc(S(=O)(=O)N3CCOCC3)ccc2Cl)cc(OC)c1OC, CC(=O)NC(Cc1c[nH]c2ccccc12)C(=O)OCC(=O)N1CCN(S(=O)(=O)c2ccc(Cl)cc2)CC1 (stereo not given), O=C1CN(c2nc3ccccc3n3cnnc23)CC(=O)N1CCc1ccccc1, C[C@H](CO)N1C[C@H](C)[C@@H](CN(C)S(=O)(=O)c2ccc(F)cc2)Oc2ccc(NC(=O)Cc3ccccc3)cc2C1=O, CCOc1ccc(C(=O)NCC(=O)OCC(=O)N(C)CC(=O)Nc2ccccc2CC)cc1OCC, Cc1ccc(N2CC(C(=O)N3CCCCCC3)CC2=O)cc1 (stereo not given), O=C(/C=C/c1ccccc1)Nc1scc(-c2ccccc2)c1C(=O)O, COc1ccc(CCNC(=O)c2cc(S(=O)(=O)N(C)C)ccc2N2CCCC2)cc1, Cn1cc(Cl)c(C(=O)OCC(=O)Nc2ccccc2)n1, CC(NC(=O)COC(=O)Cc1ccccc1[N+](=O)[O-])c1ccccc1 (stereo not given), Cc1[nH][nH]c(=O)c1C(c1c(C)[nH][nH]c1=O)c1cn(Cc2ccccc2Cl)c2ccccc12, CCOC(=O)c1c(CN2CCN(Cc3ccccc3)CC2)n(C)c2cc(Br)c(OC)cc12, CCCNC(=O)c1cccc(COc2ccccc2OC)c1, Cc1cc2c3c(c1)C1(C(=O)N3C(C)(C)CC2C)C(C#N)=C(N)Oc2n[nH]c(C)c21 (stereo not given), O=C(C[C@H]1C[C@H](C(=O)N2CCCCC2)[C@@]2(CCc3ccccc3)c3[nH]c4cc(-c5ccco5)ccc4c3CCN2C1=O)NCCC1=CCCCC1, Cc1ccc(C)c(N2CCN(S(=O)(=O)c3ccc4c(c3)OCCO4)CC2)c1

Activity change, negative = inhibition, inactive:
CC[C@]12c3[nH]c4cc(-c5ccco5)ccc4c3CCN1C(=O)[C@@H](CC(=O)NCCCOC)C[C@@H]2C(=O)N1CCN(C(=O)C2CC2)CC1 0.067% [at 2.1 µM]
